Only some compounds are listed: those with a hit (about 2.7% of all), similar ones and a draw of the others.
RXFP1 ag = activates the human relaxin receptor RXFP1. Q9HBX9. actives 0.3% (n = 370,000). HEK293T-RXFP1 cAMP TR-FRET, 30 min; response scale: percent of porcine relaxin response, buffer zero. AID 2676. Potency, µM (top dose mostly 57.5 µM), inactives show top-dose activation, most hits filed as activators; active = well fitted activation curve with a large enough effect; inconclusive = small, poorly fitted or top-dose-only effect; also: potency is read from the fitted curve at half-maximal effect; % is scaled to controls: 0 for no effect and ±100 for the full control effect; nearly all actives have a fitted effect of over 60% in size
Target sequence (Q9HBX9 whole entry, looked up): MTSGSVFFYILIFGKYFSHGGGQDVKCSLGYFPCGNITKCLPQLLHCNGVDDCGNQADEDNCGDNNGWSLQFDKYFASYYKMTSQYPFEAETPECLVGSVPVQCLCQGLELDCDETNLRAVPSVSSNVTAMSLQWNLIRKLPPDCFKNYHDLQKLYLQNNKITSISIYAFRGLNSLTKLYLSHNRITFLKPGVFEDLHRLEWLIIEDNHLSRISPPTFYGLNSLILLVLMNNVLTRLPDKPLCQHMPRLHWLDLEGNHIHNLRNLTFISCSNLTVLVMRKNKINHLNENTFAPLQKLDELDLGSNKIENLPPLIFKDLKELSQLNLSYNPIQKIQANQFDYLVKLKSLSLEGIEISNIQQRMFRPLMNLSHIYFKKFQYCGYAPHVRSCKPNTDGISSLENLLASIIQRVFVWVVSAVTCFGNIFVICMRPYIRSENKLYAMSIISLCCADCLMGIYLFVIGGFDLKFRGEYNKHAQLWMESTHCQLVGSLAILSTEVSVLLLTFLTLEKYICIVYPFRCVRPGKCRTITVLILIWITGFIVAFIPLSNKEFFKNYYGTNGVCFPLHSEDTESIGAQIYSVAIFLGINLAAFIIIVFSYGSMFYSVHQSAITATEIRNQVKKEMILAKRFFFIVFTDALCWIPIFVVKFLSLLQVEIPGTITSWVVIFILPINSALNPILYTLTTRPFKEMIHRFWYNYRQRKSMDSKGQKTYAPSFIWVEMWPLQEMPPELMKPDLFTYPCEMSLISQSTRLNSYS
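cAMP rise read by TR-FRET after 30 min, 37C compound exposure (up to 58 uM) in RXFP1-transfected HEK293 cells with Ro 20174 present. EC50 from Hill-equation fits, with 29 nM porcine relaxin as 100% and buffer as basal.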
ClpP mod = qHTS Assay for Activators of ClpP; purified B. subtilis ClpP, FRET peptide cleavage, 20 min; actives 1.9% (n = 340,000); ATP-dependent Clp protease proteolytic subunit (Bacillus subtilis (strain 168)), P80244; Potency, µM (series often up to 57.5 µM), inactives show at the top dose activity change, negative = active; active = well fitted falling curve with a large enough effect; inconclusive = small, poorly fitted or top-dose-only effect; inactive = no such curve, though single readings can be large or run the other way; also: potency is read from the fitted curve at half-maximal effect; the source files actives as falling curves though it sought activators and does not explain the sign; nearly all actives have a fitted effect of over 65% in size
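ClpP 10 microg/mL final, pH 8 Tris/KCl buffer with BSA, glycerol, Tween-20; compound pinned in; FRET-FV substrate; RT 20 min; Ex320/Em430; ΔFRET vs ADEP 5.8 microM, DMSO, no enzyme.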
Akt phos inh = inhibitors of Akt phosphorylation | activity change, % for hits at 50 µM | AID 651550 | Neuro2A IGF-stimulated pAkt S473 HTRF, 20 min; hits give low values | actives 0.32% (n = 360,000); in the data active = activity change below about -80%; inconclusive = mostly about -51% to -80%; also: % is scaled to controls: 0 for no effect and ±100 for the full control effect
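Neuro2A cells in DMEM with 0.5% FBS, overnight at 37 deg C, given compound at single 50 µM final, then IGF (6 nM final) for 20 min at 37 deg C. Lysed; phospho-Akt Ser473 by HTRF after 24 h, 665/615 ratio.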
gsp ag = activates gsp, the McCune-Albright syndrome mutation; actives 0.13% (n = 340,000); Potency, µM (series often up to 76.9 µM), for the others: top-dose activation (cAMP increase), most hits filed as activators; gsp mutant cells, cAMP HTRF, 30 min; active = well fitted activation curve with a large enough effect; inconclusive = small, poorly fitted or top-dose-only effect, or another doubt; inactive = no such curve, though single readings can be large or run the other way; cell line not stated here;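 also: phosphodiesterase inhibitor Ro 20-1724 added with compounds to block cAMP breakdown; potency is read from the fitted curve at half-maximal effect; nearly all actives have a fitted effect of over 60% in size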
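Cells stably selected in G418 were plated at 2000/well, grown 16-24 hr, then given compounds in DMSO with the PDE inhibitor […] (300 uM solution added) for 30 min at 37C; cAMP was read by HTRF.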
RXFP1 antagonist = blocks the human relaxin receptor RXFP1 | Q9HBX9 | HEK293-RXFP1, relaxin-stimulated cAMP HTRF, 30 min; hits give low values | activity change, negative = inhibition, % at 57.5 µM | actives 0.59% (n = 350,000);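 active = activity change of -60% or lower, but not beyond a set lower limit; inconclusive = change between -60% and -40%, or beyond the set limit; inactive = change above -40%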; also: % is scaled to controls: 0 for no effect and ±100 for the full control effect
gsp antag = gsp mutant antagonism; gsp-mutant cells, cAMP HTRF, 30 min; Potency, µM (highest dose often 76.9 µM), for the others: top-dose activity change, negative = inhibition, usual class: inhibitors; actives 0.4% (n = 340,000); AID 624288; calls by dose curve; cell line not stated here;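 also: intracellular cAMP measured with PDE inhibitor Ro 20-1724 present during compound exposure; potency is read from the fitted curve at half-maximal effect; % is scaled to controls: 0 for no effect and ±100 for the full control effect; nearly all actives have a fitted effect of over 65% in size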
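Cells, 2000/well, grown 16–24 h in DMEM 10% FBS with 0.5 mg/ml G418, then compounds plus […] (300 uM addition stock), 30 min at 37C. cAMP read by HTRF (cAMP-d2 and anti-cAMP antibody-K in lysis buffer) after 30 min RT.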
Active calls of the source: *; i = inactive; ? = inconclusive; / = no result given; ! = not active in a repeat; [ ] = another dose, or the depositor's remark.

SMILES	RXFP1 ag	ClpP mod	Akt phos inh	gsp ag	RXFP1 antagonist	gsp antag
On1ccccc1=S	-2%	?	i	/	/	-1%
Cc1cc(C)n(-c2ccc(NN=C(C#N)C#N)cc2)n1	-1%	3%	i	-1%	-14	?
CCCOC(=O)c1c(N)n(Cc2cccs2)c2nc3ccccc3nc12	-1%	?	-115%*	-32%	-6	9%
CC(C)Cn1cc(C(=O)N2CCC3(CC2)OCCO3)c2c3ccccc3n(C)c2c1=O	0%	16µM*	i	-33%	1	-11%
Oc1cc(Cl)ccc1Oc1ccc(Cl)cc1Cl	/	-2%	i	/	-77*!	-23%
Nc1c(C(=O)NCc2ccco2)c2nc3ccccc3nc2n1Cc1ccc(F)cc1	3%	28µM*	i	7%	-3	-9%
COc1ccc(Cn2c(N)c(C(=O)NCc3ccco3)c3nc4ccccc4nc32)cc1	1%	32µM*	i	?	8	-1%
O=C1NC(=O)C(=Cc2ccc(N3CCN(C(=O)c4ccccc4)CC3)c([N+](=O)[O-])c2)C(=O)N1	-1%	/	i	5%[15.4 µM]	-75*	-15%
CSC[C@H](NC(=O)COc1cc2c(c3oc(=O)c(C)c(C)c13)CCC(C)(C)O2)C(=O)O	1%	28µM*	i	-15%[15.4 µM]	-1	-4%
O=C(CN1CCCCC1)NCC(=O)Nc1ccc(Br)cc1C(=O)c1ccccc1	1%	-2%	i	-6%	3	4%
CCCCOC(=O)c1ccccc1N	/	4%	i	/	/	-9%
N#CC(C#N)=NNc1ccc(-n2ccc(C(F)(F)F)n2)cc1	1%	/	i	?	?	32µM*
CCCOc1ccc(C(=O)CCC(=O)NNC(=O)c2ccncc2)cc1	0%	-2%	i	-37%	-15	4%
CC(C(O)c1ccccc1)N(C)C/C=C/c1ccccc1 (configuration not stated)	/	/	/	/	-9	/
CC(Cc1ccccc1)N(C)Cc1ccco1 (configuration not stated)	/	/	/	/	7	/
Cn1c(C(=O)N2CCC3(CC2)OCCO3)cc2c(=O)n(C)c3ccccc3c21	6%	-14%	i	?	21	2%
COc1ccc(-c2coc3c(C(=O)Nc4cc(OC)c(OC)c(OC)c4)cccc23)c(C)c1	/	?	i	/	/	/
CC(C)OCCCNC(=O)c1c(N)n(CC2CCCO2)c2nc3ccccc3nc12 (configuration not stated)	5%	14µM*	i	4%	-12	-9%
Cc1ccc(Cl)cc1N1CCN(C(=O)c2cn(CC(C)C)c(=O)c3c2c2ccccc2n3C)CC1	6%	13µM*	/	/	-8	/
COC(=O)C(C)Oc1cc(C)cc2oc(=O)c3c(c12)CCC3 (configuration not stated)	7%	53%	i	-32%	7	15%
O=C1C=CC(=O)C2C1C1(Cl)C(Cl)=C(Cl)C2(Cl)C1(Cl)Cl (configuration not stated)	/	1%	i	-8%	-95*	-18%
CN1C(=O)CC(c2ccccc2)Nc2ccccc21 (configuration not stated)	-1%	-1%	i	-3%[15.4 µM]	5	3%
c1ccc2c(CN3CCCCCCC3)c[nH]c2c1	2%	28µM*	i	-70%	-11	8%
CCC(COC(=O)c1cc(OC)c(OC)c(OC)c1)(c1ccccc1)N(C)C (configuration not stated)	2%	-4%	i	/	-62*	-16%
CN1C(=O)/C(=C/c2cccn2-c2ccc3ccccc3c2)C(=O)NC1=S	2%	-3%	i	1%	-97*	9%
SMILES	RXFP1 ag	ClpP mod	Akt phos inh	gsp ag	RXFP1 antagonist	gsp antag
Cc1cc(OCC(=O)OC(C)C)c2c3c(c(=O)oc2c1)CCCC3	7%	35µM*	/	?	-2	-1%
Cc1c(N=Nc2c(O)[nH]c(=S)[nH]c2=O)c(=O)n(-c2ccccc2)n1C	-2%	-2%	i	5%[15.4 µM]	12	3%
CCc1ccc(NC(=O)c2cnc3sc(N4CCCC4)nn3c2=O)cc1	?	-6%	/	/	8	/
CN(C)C(=O)Oc1ccc(-c2cn3cc(Cl)ccc3n2)cc1	0%	?	i	5%	/	-29%
CCN(CC)C(=O)[C@@H]1C=C2c3cccc4[nH]cc(c34)C[C@H]2N(C)C1	/	/	/	/	8	/
CCOC(=O)CC(SP1(=S)OCC2(CCCCC2)CO1)C(=O)OCC (configuration not stated)	/	28µM*	i	-19%	0	-11%
Cc1cc(C)cc(OCC(=O)Nc2ccc(-c3nc4ccccc4s3)cc2)c1	?	4%	/	/	/	/
CCCCn1c(N)c(C(=O)NCc2cccs2)c2nc3ccccc3nc21	3%	25µM*	i	19%	1	8%
COc1ccccc1OCCCn1cc(C(=O)C2CC2)c2ccccc21	2%	1%	i	4%[15.4 µM]	-20	45µM*
Cc1cccc(N2C(=O)/C(=C/N3CCN(C(=O)c4ccco4)CC3)C(=O)NC2=S)c1	1%	16µM*	/	-20%	-3	3%
O=C1NC(=O)N(c2ccccc2)C(=O)/C1=C\c1ccc2c3c(cccc13)CC2	-3%	/	/	/	/	/
O=C(CI)c1ccc(Cl)cc1	/	0%	/	/	/	/
CCN(CC)c1ccc(/C=C/[N+](=O)[O-])cc1	0%	2%	i	?	-23	15%
CC[N+](CC)(CC)CC	1%	?	i	/	8	35µM*
C[C@@H]1CN([C@@H](C)CO)C(=O)CCCn2nncc2CO[C@@H]1CN(C)C(=O)Nc1ccc(N2CCCCC2)cc1	/	2%	i	20%	2	/
CCCCCn1c(N)c(C(=O)NCc2cccs2)c2nc3ccccc3nc21	2%	28µM*	i	17%	-2	9%
CCc1cccc(NC(=O)c2ccc(NC(=O)N3CCSc4ncccc43)cc2)c1	1%	?	/	/	-14	/
Cc1cccc(OCC(=O)Nc2cc(-c3ccccc3F)nn2-c2ccccc2)c1	?	-9%	/	/	/	/
COCCCn1c(N)c(C(=O)NCCC(C)C)c2nc3ccccc3nc21	2%	32µM*	i	-1%	-15	1%
COc1ccc(NC(=O)c2ccc(=O)[nH]c2)cc1S(=O)(=O)N1CCOCC1	0%	-2%	i	-46%	-2	9%
C=CC[C@]1(O)CC[C@H]2[C@@H]3CCC4=CC(=O)CCC4=C3C=C[C@@]21C	/	/	/	/	-39	/
Cc1[nH]c(=S)c(C#N)c2c1CCCC2	?	/	i	14µM*	20	2%
COc1cc2[nH]c(=O)n(-c3ccccc3)c(=O)c2cc1OC	0%	25µM*	i	-7%	2	18%

Screens (PubChem)
